The values that follow come from PubChem BioAssay.

Experiment [1] is described as follows: small molecules captured by biotinylated probe aFSTL3 – biochemical, small-molecule microarray, fluorescence 635/667, stem cell growth factor project, primary screen (AID 1064).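 Also: measures binding of the biotinylated anti-FSTL3 antibody to printed compounds.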 The note with it: higher = more signal.
Experiment [2] is described as follows: binders from COS7 lysate, DM2A8 probe, primary screen, torsin A project, cell lysate, small-molecule microarray, fluorescence 635/667 (AID 1065). The note with it: higher = more signal, COS7 lysate expressing mutant human TOR1A.
Experiment [3] in a line: small molecules captured by biotinylated probe aFGF2 – biochemical, small-molecule microarray, fluorescence 635/667, stem cell growth factor project, primary screen (AID 1067).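 Also: measures binding of biotinylated aFGF2 protein to printed compounds on slides; z-score merges feature fluorescence and signal-to-noise across triplicate slides.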 The note with it: higher = more signal.
The nature of experiment [4]: small molecules captured by biotinylated probe aFGF10 – biochemical, small-molecule microarray, fluorescence 635/667, stem cell growth factor project, primary screen (AID 1071).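 Also: score merges 667 nm spot intensity and signal to noise from triplicate slides.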 The note with it: higher = more signal.
Experiment [5] deals with Neurogenic locus notch homolog protein 2 (Homo sapiens) (UniProt Q04721). The experiment is described as follows: small molecules binding Notch2 protein – biochemical, small-molecule microarray, 635 nm fluorescence, stem cell growth factors, primary screen (AID 1073). The note with it: higher = more signal.
Neurogenic locus notch homolog protein 2 (Homo sapiens), sequence (Q04721 whole entry, looked up, canonical isoform): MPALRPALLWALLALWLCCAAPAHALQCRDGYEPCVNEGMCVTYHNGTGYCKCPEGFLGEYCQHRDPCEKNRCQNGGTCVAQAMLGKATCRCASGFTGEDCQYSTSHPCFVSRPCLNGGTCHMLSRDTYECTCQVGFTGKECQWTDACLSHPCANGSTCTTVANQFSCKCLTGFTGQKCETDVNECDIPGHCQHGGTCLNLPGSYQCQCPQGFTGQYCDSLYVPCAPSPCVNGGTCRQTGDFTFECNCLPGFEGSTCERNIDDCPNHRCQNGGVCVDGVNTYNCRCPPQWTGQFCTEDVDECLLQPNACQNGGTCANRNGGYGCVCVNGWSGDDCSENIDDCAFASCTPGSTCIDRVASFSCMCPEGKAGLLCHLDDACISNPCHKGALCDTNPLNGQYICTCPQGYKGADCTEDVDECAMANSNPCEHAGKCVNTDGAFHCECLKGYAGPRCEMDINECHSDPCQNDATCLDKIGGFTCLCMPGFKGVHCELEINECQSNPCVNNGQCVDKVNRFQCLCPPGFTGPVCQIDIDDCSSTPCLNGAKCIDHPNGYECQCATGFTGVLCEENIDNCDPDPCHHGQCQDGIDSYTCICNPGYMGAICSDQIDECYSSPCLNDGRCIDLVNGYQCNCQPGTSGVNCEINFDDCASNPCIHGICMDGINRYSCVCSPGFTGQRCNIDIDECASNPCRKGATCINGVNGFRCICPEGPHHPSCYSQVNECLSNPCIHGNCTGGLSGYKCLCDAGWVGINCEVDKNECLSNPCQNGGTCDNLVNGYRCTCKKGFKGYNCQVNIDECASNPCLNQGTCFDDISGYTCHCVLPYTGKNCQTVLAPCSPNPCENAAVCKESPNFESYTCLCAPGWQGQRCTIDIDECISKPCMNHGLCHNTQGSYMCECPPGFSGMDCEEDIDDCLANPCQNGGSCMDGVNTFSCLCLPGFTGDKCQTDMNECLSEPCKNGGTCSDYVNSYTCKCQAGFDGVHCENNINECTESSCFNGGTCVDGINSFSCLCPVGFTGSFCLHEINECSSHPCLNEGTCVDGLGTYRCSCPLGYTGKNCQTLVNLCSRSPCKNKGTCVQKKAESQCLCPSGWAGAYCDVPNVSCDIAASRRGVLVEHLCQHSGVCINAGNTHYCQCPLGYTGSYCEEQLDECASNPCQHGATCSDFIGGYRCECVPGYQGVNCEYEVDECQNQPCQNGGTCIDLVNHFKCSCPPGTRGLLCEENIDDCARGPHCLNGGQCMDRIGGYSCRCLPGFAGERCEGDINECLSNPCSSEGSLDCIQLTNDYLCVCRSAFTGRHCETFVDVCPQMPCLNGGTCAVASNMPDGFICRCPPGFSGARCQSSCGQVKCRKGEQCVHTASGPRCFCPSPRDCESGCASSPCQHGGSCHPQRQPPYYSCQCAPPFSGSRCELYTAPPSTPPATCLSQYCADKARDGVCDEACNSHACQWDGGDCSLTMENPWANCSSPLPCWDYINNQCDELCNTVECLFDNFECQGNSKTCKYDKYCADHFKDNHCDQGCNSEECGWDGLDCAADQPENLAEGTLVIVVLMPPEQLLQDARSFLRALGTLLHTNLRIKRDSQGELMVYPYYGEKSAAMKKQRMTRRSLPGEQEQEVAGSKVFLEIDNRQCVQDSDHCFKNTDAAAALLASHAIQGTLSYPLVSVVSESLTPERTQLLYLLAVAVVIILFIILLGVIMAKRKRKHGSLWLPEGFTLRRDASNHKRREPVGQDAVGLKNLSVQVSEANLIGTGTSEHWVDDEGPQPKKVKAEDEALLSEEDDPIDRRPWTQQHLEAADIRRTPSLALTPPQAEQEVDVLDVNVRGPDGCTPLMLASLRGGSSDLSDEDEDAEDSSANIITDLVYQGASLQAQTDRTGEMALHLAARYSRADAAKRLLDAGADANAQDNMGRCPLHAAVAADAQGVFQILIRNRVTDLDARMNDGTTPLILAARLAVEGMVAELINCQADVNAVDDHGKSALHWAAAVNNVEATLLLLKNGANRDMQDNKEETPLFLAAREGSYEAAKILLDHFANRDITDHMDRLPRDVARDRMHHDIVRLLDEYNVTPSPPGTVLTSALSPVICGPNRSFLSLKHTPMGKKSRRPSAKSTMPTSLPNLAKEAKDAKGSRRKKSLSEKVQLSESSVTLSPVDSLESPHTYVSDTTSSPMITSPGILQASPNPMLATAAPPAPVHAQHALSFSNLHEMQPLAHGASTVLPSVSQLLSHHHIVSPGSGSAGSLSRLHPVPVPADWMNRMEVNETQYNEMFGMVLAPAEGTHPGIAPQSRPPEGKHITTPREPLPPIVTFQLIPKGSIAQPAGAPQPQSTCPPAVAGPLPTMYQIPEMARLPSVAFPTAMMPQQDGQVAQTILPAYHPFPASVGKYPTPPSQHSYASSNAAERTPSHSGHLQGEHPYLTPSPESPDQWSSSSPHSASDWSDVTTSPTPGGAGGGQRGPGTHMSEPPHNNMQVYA
The target of experiment [6] is Pro-neuregulin-1, membrane-bound isoform (Homo sapiens) (UniProt Q02297). Kind of experiment: small molecules binding neuregulin-1 protein – biochemical, small-molecule microarray, fluorescence 635/667, psychiatric disease protein project, primary screen (AID 1075).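 Also: score combines 667 nm spot fluorescence with signal to noise.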 The note with it: NRG1 binding, 635 nm fluorescence, higher = more signal.
Pro-neuregulin-1, membrane-bound isoform (Homo sapiens), sequence (Q02297 whole entry, looked up, the tested form may be a part, canonical isoform): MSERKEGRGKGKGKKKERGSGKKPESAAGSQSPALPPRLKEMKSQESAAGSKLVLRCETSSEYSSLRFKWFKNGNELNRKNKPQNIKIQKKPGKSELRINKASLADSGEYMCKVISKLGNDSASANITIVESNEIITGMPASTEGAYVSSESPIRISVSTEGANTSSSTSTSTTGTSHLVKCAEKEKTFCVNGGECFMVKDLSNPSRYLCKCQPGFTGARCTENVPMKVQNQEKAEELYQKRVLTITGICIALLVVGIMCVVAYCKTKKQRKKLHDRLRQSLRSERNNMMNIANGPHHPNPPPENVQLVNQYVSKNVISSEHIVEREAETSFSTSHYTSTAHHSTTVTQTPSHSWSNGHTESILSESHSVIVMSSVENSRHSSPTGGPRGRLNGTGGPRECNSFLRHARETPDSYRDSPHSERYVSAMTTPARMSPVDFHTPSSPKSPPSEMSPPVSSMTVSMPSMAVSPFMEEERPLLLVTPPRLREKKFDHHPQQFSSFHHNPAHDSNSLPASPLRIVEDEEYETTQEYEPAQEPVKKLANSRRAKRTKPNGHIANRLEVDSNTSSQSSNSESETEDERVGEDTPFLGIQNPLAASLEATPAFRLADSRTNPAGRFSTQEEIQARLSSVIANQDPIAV
For experiment [7], the system named is Neuregulin-1 EGF-like domain. Kind of experiment: small molecules binding NRG1 EGF domain – biochemical, small-molecule microarray, 635 nm fluorescence, primary screen (AID 1081).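 Also: binding of the protein to compounds printed on small-molecule microarray slides.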 The note with it: higher = more signal.
Experiment [8] in a line: FRG1 expression reporter modulators in myotubes – cell-based, C2C12 myotubes, firefly/Renilla luciferase, luminescence, FRG1 inhibition for FSHD, primary screen (AID 1084). The note with it: FRG1 promoter luciferase, higher = more signal, called active from +8 up or from −8 down.
Experiment [9] is described as follows: small molecules captured by biotinylated probe aFST – biochemical, small-molecule microarray, fluorescence 635/667, stem cell growth factor project, primary screen (AID 1086).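 Also: score merges 667 nm fluorescence with signal-to-noise of each printed compound spot.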 The note with it: higher = more signal.
Experiment [10] can be described thus: binders of probe aHhip on microarray, primary screen, stem cell growth factor project, biochemical, small-molecule microarray, fluorescence 635/667 (AID 1087).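 Also: score merges spot fluorescence at 667nm with spot signal to noise ratio.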 The note with it: higher = more signal.

Active and inactive are the calls of the source.

Turning to `CCCCCCCCCCC(O)C1C=CC2C(=O)N(C)C(=O)C2N1Nc1ccccc1` (stereo not given), the composite z-score in [1] was 0.889; in experiment [2] it was 0.149; in [3], -0.229; in [4], -1.07; in experiment [5] it was -0.932; in [6] it was 0.0962. Moreover, the composite z-score in [7] is -0.101; in experiment [9], -0.191; in [10] it was -0.469. Also, the z-score in [8] was 0.767 (inactive).

As to `COC(=O)C(CC#Cc1ccc2c(c1)[C@]1(C(=O)N2)[C@H](C(=O)NC[C@H](O)c2ccccc2)[C@H]2C(=O)O[C@H](c3ccccc3)[C@H](c3ccccc3)N2[C@@H]1c1ccc(O)cc1)C(=O)OC`, the composite z-score in experiment [1] is -0.297; in experiment [2] it was 0.328; in experiment [3], -0.121; in [4], -0.199; in experiment [5] it was 0.259; in [6] it was 0.529. The values for the composite z-score in [7], in [9] and in [10] were 0.773, 0.056 and -0.131, respectively. The z-score in experiment [8] is 0.589 (inactive).

With `O=C(NCCN1CCOCC1)[C@@H]1c2ccccc2C(=O)N(CC23CC4CC(CC(C4)C2)C3)[C@H]1c1ccc(CO)cc1`, the composite z-score in experiment [1] is -0.203; in experiment [2], 0.336; in experiment [3] it was 0.0458; in experiment [4] it was 0.734; in [5] it was 1.64; in experiment [6], 1.78. Moreover, the composite z-score in experiment [7] is 1.39; in experiment [9], 0.742; in experiment [10] it was 0.0373. In addition, in experiment [8], the z-score is -2.37 (inactive).

With `CCCC1(C(=O)OC)C=C2C(=C(C(C)C)C(=O)C2C)CN1` (stereo not given), the composite z-score in [1] is 0.578; in [2], -0.241; in [3] it was -0.133; in experiment [4], -0.397; in experiment [5] it was -0.052; in [6], 0.688. Besides, the composite z-score in [7] was -0.15; in [9], -0.0967; in experiment [10], -0.0645. In [8], the z-score was 1.89 (inactive).

For the compound `O=C1O[C@H](c2ccccc2)[C@H](c2ccccc2)N2[C@H]1[C@@H](C(=O)N1CCN(c3ncccn3)CC1)[C@]1(C(=O)Nc3ccc(C#CC4(O)CCCCCC4)cc31)[C@H]2c1ccc(O)cc1`, the composite z-score in experiment [1] is 0.406; in [2], 2.01; in experiment [3], -0.0125; in experiment [4], 1.04; in [5] it was 0.607; in experiment [6] it was 1.54. Further, the composite z-score was 1.28 in experiment [7], 0.0718 in experiment [9] and -0.0645 in experiment [10]. For the same compound, the z-score in experiment [8] was 0.0132 (inactive).

For the compound `O=C(CS)NCCCCCCNC(=O)[C@H]1C[C@H]2C(=O)NCC(=O)N2[C@H]1c1cccc(OCCO)c1`, the composite z-score in [1] is -0.0511; in experiment [2], 0.0436; in [3] it was -0.0488; in [4], 0.22; in [5] it was 0.166; in experiment [6], 1.36. Also, the composite z-score in experiment [7] was determined as 1.36; in experiment [9], 0.0909; in experiment [10], 0.0024. The z-score in experiment [8] is 0.525 (inactive).

In the case of `O=C(NCC(F)(F)F)[C@@H]1c2ccccc2C(=O)N(Cc2cc(C(F)(F)F)cc(C(F)(F)F)c2)[C@H]1c1ccc(CO)cc1`, the composite z-score in [1] is -0.381; in [2], -0.147; in experiment [3], -0.203; in [4], -0.155; in [5] it was 0.154; in experiment [6], 1.73. Besides, the composite z-score was 1.25 in [7], -0.192 in [9] and -0.0296 in [10]. Further, in [8], the z-score is -0.884 (inactive).

As for `Cc1ccc(S(=O)(=O)N2[C@@H](c3ccccc3)C(C(=O)O)=CC[C@H]2c2ccc(F)cc2)cc1`, the composite z-score in experiment [1] is -0.191; in experiment [2] it was 1.32; in experiment [3], 0.174; in experiment [4] it was 1.41; in experiment [5] it was -0.0595; in experiment [6], -0.0826. The composite z-score is 1.33 in [7], 0.654 in experiment [9] and -0.252 in experiment [10]. The z-score in experiment [8] is -2.75 (inactive).

For `C=C(C)C1CN([C@H](CO)c2ccccc2)C(=O)/C1=C\c1ccccc1` (stereo not given in full), the composite z-score in experiment [1] is -0.511; in experiment [2], 0.188; in experiment [3], -0.111; in [4], 0.305; in [5], -0.0443; in experiment [6], 0.049. Moreover, the values for the composite z-score in experiment [7], in [9] and in experiment [10] were 0.465, 0.173 and -0.174, respectively. For the same compound, in experiment [8], the z-score was -1.39 (inactive).

Consider `CC1(C)OB(/C=C\CC(OC(=O)c2ccncc2)c2ccccc2)OC1(C)C` (stereo not given), for which the composite z-score in [1] is 2.93; in experiment [2], 0.214; in experiment [3] it was 0.0262; in experiment [4] it was -1.4; in [5], -1.48; in experiment [6] it was 0.852. Besides, the results for the composite z-score in experiment [7], in experiment [9] and in [10] were 0.181, -0.0939 and -0.0296, respectively. For the same compound, the z-score in [8] was 1.99 (inactive).

Regarding `C=CCOC(=O)[C@H]1[C@@H]2C(=O)O[C@@H](c3ccccc3)[C@@H](c3ccccc3)N2[C@@H](c2ccc(OCCOC(=O)[C@H]3C[C@H]4C(=O)NCC(=O)N4[C@H]3c3ccc(O)cc3)cc2)[C@]12C(=O)Nc1ccccc12`, the composite z-score in experiment [1] is 0.924; in [2], 0.933; in experiment [3] it was -0.0355; in [4] it was 0.738; in experiment [5], 1.2; in experiment [6], 1.57. The composite z-score in [7] was determined as 1.33; in experiment [9], 0.389; in [10], 0.49. Further, in experiment [8], the z-score is 0.575 (inactive).

Turning to `CCc1cccc(NC(=O)O[C@H]2[C@H](OC(=O)Nc3ccccc3-c3ccccc3)[C@H](OC(=O)Nc3ccccc3-c3ccccc3)[C@@H](OC)O[C@@H]2CO)c1`, the composite z-score is -0.189 in experiment [1]; 0.42 in experiment [2]; 0.155 in [3]; 0.576 in experiment [4]; 1.54 in experiment [5]; 1.48 in experiment [6]. For the same compound, the results for the composite z-score in experiment [7], in experiment [9] and in experiment [10] were 1.11, 1.14 and -0.214, respectively. In [8], the z-score was -0.714 (inactive).

For the compound `CC(C)C(=C=CC[C@H](O)c1cccc(OCCO)c1)C[C@H](O)c1ccccn1`, the composite z-score is -0.242 in experiment [1]; -0.243 in experiment [2]; -0.166 in [3]; 0.016 in [4]; -0.0938 in [5]; -0.272 in experiment [6]. Also, the composite z-score is 1.05 in experiment [7], -0.0565 in experiment [9] and -0.0645 in [10]. In addition, the z-score in experiment [8] was -0.29 (inactive).
